Data published in PubChem BioAssay (NCI).
This is part of a sample that, as a whole, favours compounds with a hit. Of some 83,000 tested, about 20% had one in any assay.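 Percent growth is the endpoint: 0 to 100 indicates growth inhibition (40 means 60% inhibition), 0 means no net growth, and negative values indicate cell death.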 Unmarked numbers belong to inactive results. Calls of active or inactive are those of the source. How the source made its calls: active means growth percent below 10; inactive means the rest.

These compounds were tested on U251 CNS (assay: NCI-60 one-dose screen, 48 h (100 = growth as untreated, 0 = no growth, -100 = all killed)). Details: 10 µM unless noted.

SMILES | growth
C=C(C=O)[C@@H]1CC[C@]2(C)[C@H](CC=C3[C@H]4[C@@H](C)[C@H](C)CC[C@]4(C(=O)OC)CC[C@]32C)[C@@]1(C)CCC#N | 5.57% (active)
COc1ccc([C@@H]2c3[nH]c4ccccc4c3C[C@H]3C(=O)N(C4CCN(CC5CCCCC5)CC4)CC(=O)N23)c(OC)c1 | 72.4%
c1ccc(C(c2nc3ncncc3[nH]2)N2CSc3nc4ncncc4n3C2)cc1 (stereo not drawn) | 92.1%
Cc1occc1-c1nc2s/c(=C/c3ccc(-c4cc(C(F)(F)F)ccc4Cl)o3)c(=O)n2n1 | 105%
CNCc1cccc2c1OCCCCCCC(C)(O)CC(C)(C)S(=O)(=O)c1ccc(cc1)-c1cnc(N)c(n1)C(=O)N2 (stereo not drawn) | -70.9% (active)
CS(=O)(=O)c1ncc(-c2ccccc2)cn1 | 99.3%
CCOC(=O)c1c(N)c(C#N)cn1-c1cc(OC)c(OC)c(OC)c1 | 114%
CCCCCc1ccc(S(=O)(=O)Nc2cc(-c3csc(NC(=O)CN4CCN(C)CC4)n3)ccc2OC)cc1 | -18.2% (active)
Cc1nc2ncc(-c3ccc4ncnc(NCc5ccccc5)c4c3)cc2[nH]1 | 75.4%
C=C(C=O)[C@@H]1CC[C@]2(COC(C)=O)CC[C@]3(C)C(CC[C@@H]4[C@@]5(C)CC[C@H](OC(C)=O)C(C)(C)[C@@H]5CC[C@]43C)[C@@H]12 (stereo partly drawn) | -50.7% (active)
Cc1ccc(S(=O)(=O)N(CC[C@@H]2C[C@H]2c2cc3ccccc3o2)S(=O)(=O)c2ccc(C)cc2)cc1 | 92.5%
COC(=O)c1ccc(NC2=C/C(=N/S(=O)(=O)c3ccc(C(=O)O)cc3)c3ccccc3C2=O)cc1 | 2.7% (active)
O=C(CCn1c[n+](CC(=O)c2ccc(F)cc2)c2ccccc21)Nc1cccc2cccnc12 | 79.3%
CC1(C)CC[C@]2(C(=O)O)CC[C@]3(C)C(=CC[C@@H]4[C@@]5(C)CC/C(=N\OCCC#N)C(C)(C)[C@@H]5CC[C@]43C)[C@@H]2C1 | 107%
COc1ccc([C@@H]2[C@@H](O)C(=O)N2c2cc(OC)c(OC)c(OC)c2)cc1F | 12.2%
CCOC(=O)c1c(Nc2ccccc2)nn2c(-c3ccccc3)ccnc12 | 90.8%
Cc1cc(C)c2sc(=O)n(Cc3nnc(SCCC(=O)O)o3)c2n1 | 102%
C=CCn1c(SCC(=O)Nc2ccc(C(=O)/C=C/c3cccc([N+](=O)[O-])c3)cc2)nnc1-c1c[nH]c2ccccc12 | 94.4%
Cc1ccc(NC(=O)N[C@@H](Cc2cc(F)cc(F)c2)C(=O)NC2C(=O)N3C[C@H](O)C[C@H]3C(=O)N3CCCC[C@H]3C(=O)N[C@@H](CO)C(=O)N3C[C@H](C)C[C@H]3C(=O)O[C@H]2C)c(F)c1 (stereo partly drawn) | 29.3%

SMILES | growth
C#C[C@]1(O)CC[C@H]2[C@@H]3CC=C4c5sc(-c6ccc7c(c6)OCO7)nc5CC[C@]4(C)[C@H]3CC[C@@]21C | -24.5% (active)
CCCCCc1ccc(S(=O)(=O)Nc2cccc(-c3csc(NC(=O)CN4CCN(C)CC4)n3)c2)cc1 | 49.7%
CCCn1cnc2c(c1=N)C(c1ccc(F)cc1)c1sc3c(CC)cccc3c1O2 (stereo not drawn) | 18.5%
O=C(NCCn1ccnc1)c1ccc(-c2nc3ccc4[nH]ncc4c3c3c2CCCC3)cc1 | 58.6%
COc1cccc(O)c1/C=C(/C)c1ccc2c(OC)cccc2[o+]1 | 106%
NS(=O)(=O)c1ccc(-n2cc(CN3CCCCC3)nn2)cc1 | 104%
O=S(=O)(NCCNc1nccc(-n2cnc3ccccc32)n1)c1ccc(Cl)cc1 | 102%
COC(=O)C1(C)CCC[C@]2(C)[C@H]3C[C@H]4C(C(C)C)=C[C@]3(CC[C@@H]12)[C@H]1[C@@H]4[C@@H](OC(=O)c2ccco2)CC[C@@H]1OC(=O)c1ccco1 (stereo partly drawn) | 100%
CCCn1cnc2c(c1=N)C(c1ccc(OC)cc1)c1sc3c(C)cccc3c1O2 (stereo not drawn) | 20.6%
COc1cc(-c2nn(C(C)(C)C)cc2-c2ccnc(NCCCNS(=O)(=O)c3cccc(F)c3)n2)ccc1Cl | 88.3%
CC1(C)CC[C@]2(CN)CC[C@]3(C)C(=CC[C@@H]4[C@@]5(C)CCCNC(C)(C)[C@@H]5CC[C@]43C)[C@H]2C1 | 89.4%
NC(=O)c1cccc(C#CCNC[C@H]2C[C@@H](n3ccc4c(Cl)ncnc43)[C@H](O)[C@@H]2O)c1 | 100%
NC(N)=Nc1ccc(Oc2cccc(Nc3cccc(C(F)(F)F)c3)c2)cn1 | -62.7% (active)
O=C(CSc1nc2ccccc2c(=O)n1-c1ccccc1)Nc1cccc(C(=O)/C=C/c2ccccc2)c1 | 71.2%
COc1ccc(/C(N)=N/C(N)=N/c2nc3ccccc3s2)cc1 | 68%
Cc1cccc(/C=C/C(=O)Nc2ncc(Cc3cccc(C)c3)s2)c1 | 22.1%
COc1c(N2CC3CCCNC3C2)c(F)cc2c(=O)c(C(=O)N/N=C/c3ccc(Br)cc3)cn(C3CC3)c12 (stereo not drawn) | 86.9%
O=C(c1ccc(O)cc1)[C@@H]1CN[C@@]2(C(=O)Nc3ccccc32)[C@H]1c1ccc(F)cc1 | 102%
Nc1nc(Nc2ccccc2SSc2ccccc2Nc2nc(N)nc(-c3ccc4ccccc4c3)n2)nc(-c2ccc3ccccc3c2)n1 | 45.7%
